eLon inh = inhibits E. coli Lon protease. P0A9M0. purified E. coli Lon protease, fluorescence polarization. inhibition, % at 7.94 µM. 360,000 tested, 0.42% active; in the data active means inhibition above about 13%, passing the limit was not always enough;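 further: 0% = enzyme with probe and DMSO and 100% = no enzyme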
PKA-R1A activ = activates the PKA-R1A holoenzyme complex; 340,000 tested, 0.083% active; AID 504707; PKA-R1A dissociation, Cy5-IP20 fluorescence polarization; scaled: DMSO 0%, 113 µM cGMP 100%; activation, % at 11.4 µM;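 active means percent activation above the mean of all tested compounds plus 3 SD, cut at about 19% in these data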;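 further: higher means more PKAc released from R1A so a rise in polarization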
PKA-R2B act = PKA-R2B complex activation | PKA-R2B holoenzyme dissociation, Cy5-IP20 fluorescence polarization; R2B truncated from residue 108, S112A mutant; 0% DMSO only, 100% 113 µM cGMP | activation, % at 11.4 µM | 340,000 tested, 0.079% active | AID 504700;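 active means activation above a cutoff set at the mean over all compounds plus 3 SD, cut at about 18% in these data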;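 further: higher means more holoenzyme dissociation and a rise in polarization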
Target sequence (P31323 whole entry, looked up, other chains not shown, the tested form may be a part): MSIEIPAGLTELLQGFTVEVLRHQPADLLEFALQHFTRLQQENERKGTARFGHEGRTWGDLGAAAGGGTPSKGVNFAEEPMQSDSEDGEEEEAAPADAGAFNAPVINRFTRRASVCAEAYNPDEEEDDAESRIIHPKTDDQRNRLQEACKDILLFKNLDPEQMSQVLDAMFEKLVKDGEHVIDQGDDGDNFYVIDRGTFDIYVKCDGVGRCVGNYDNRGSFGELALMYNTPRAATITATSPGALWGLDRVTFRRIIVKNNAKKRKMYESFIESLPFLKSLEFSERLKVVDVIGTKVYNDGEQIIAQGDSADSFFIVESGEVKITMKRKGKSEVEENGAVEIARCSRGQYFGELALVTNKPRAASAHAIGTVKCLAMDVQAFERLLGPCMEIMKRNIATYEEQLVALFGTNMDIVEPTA
IDE inh = inhibits human insulin-degrading enzyme in HEK cells | AID 434962 | inhibition, % at 5.59 µM | P14735 | FAbetaB cleavage, fluorescence polarization | 320,000 tested, 0.41% active;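 active means percent inhibition above the average of all tested compounds plus 3 SD, set per screening campaign, cut at about 16% in these data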;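 further: IDE supplied by intact live HEK cells; FP after avidin binding of uncleaved biotin substrate so inhibition keeps polarization high; 0% = DMSO wells and 100% = 60 µM reference IDE inhibitor Ii1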
Rin1 Abl inh = blocks binding of human Rin1 to Abl; P00519+Q13671; inhibition, % at 7.35 µM; 360,000 tested, 0.4% active; TR-FRET Rin1/Abl binding, biochemical; in the data active means inhibition above about 5%, passing the limit was not always enough
IDE cell activ = IDE (human) activation, cell-based; 340,000 tested, 0.073% active; P14735; HEK cells, FAbeta-B cleavage, fluorescence polarization; 0% vehicle, 100% cell-free pure enzyme wells; activation, % at 5.96 µM;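 active means activation above the mean of all tested compounds plus 3 SD, set per screening campaign, cut at about 17% in these data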
R1A FP artifact = counter-screen for PKA-R1A activators: fluorescence polarization artifacts; Cy5-IP20 peptide alone, fluorescence polarization artifact counterscreen; shares compounds with PKA-R1A activ; 280 tested, 7% active; activation, % at 11.4 µM;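 active means mean activation over triplicate runs exceeds the adjusted cutoff derived for the parent primary screen, cut at about 19% in these data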;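 further: no PKA protein present so any polarization rise reflects compound interference; 0% = tracer peptide mix alone and 100% = mix with added PKA catalytic subunit; higher means stronger polarization artifact and likely false positive in parent screen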
PKA-R1A act conf = PKA-R1A complex activation, confirmation | shares compounds with PKA-R1A activ | activation, % at 11.4 µM | Cy5-IP20 fluorescence polarization, PKA-R1A holoenzyme dissociation | 280 tested, 9% active;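 active means mean activation over replicate wells exceeds the adjusted hit threshold taken from the earlier primary screen, cut at about 20% in these data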;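 further: 0% = holoenzyme mix with DMSO only and 100% = cGMP-activated control wells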
The depositor's hits bear a star; i = inactive; . = no result given. The list is not random: actives were taken first. Their share in the collection is about 1.3%.

SMILES	eLon inh	PKA-R1A activ	PKA-R2B act	IDE inh	Rin1 Abl inh	IDE cell activ	R1A FP artifact	PKA-R1A act conf
O=C(COC(=O)C1COc2ccccc2O1)NC(=O)NC1CCCC1 (stereo unspecified)	-8	20*	-2	-3	-1	1	-2	0
Cc1cc(Br)c(NC(=O)CN2C(=O)NC3(CCOc4ccccc43)C2=O)c(Br)c1 (stereo unspecified)	-19	20*	3	.	-3	.	0	4
COc1ccc(C2N(C(=O)c3ccccc3)CCN2C(=O)c2ccc(C)cc2)cc1 (stereo unspecified)	-13	1	8	2	-1	6	.	.
CCCCC1=CC2=C(c3ccco3)C(=O)C(C)(OC(=O)c3ccc(OC)cc3)C(=O)C2=CN1CCCN(CC)CC (stereo unspecified)	28	-11	-16	-1	-5	4	.	.
Fc1ccc(Nc2nc(N3CCOCC3)nc(N3CCOCC3)n2)cc1	-4	-1	0	0	2	5	.	.
COc1cccc(-c2cnc(C(O)c3c(C)ccc4ccccc34)[nH]2)c1 (stereo unspecified)	-10	.	.	.	-1	.	.	.
COCCCn1c(SCC(=O)NC2CCCC2)nnc1-c1ccco1	-6	26*	-3	-3	-1	0	3	1
CCCc1nc2ccccc2n1C(=S)SC	13	4	-10	-1	2	-3	.	.
COc1cc(NC(=O)c2cc(-c3ccco3)on2)cc(OC)c1OC	-3	19*	-3	0	0	1	3	0
COc1ccc(Cn2ccnc2)cc1Br	-14	20*	8	1	-4	1	1	1
COc1ccc(CC2(CO)CCN(Cc3cc4ccccc4o3)CC2)cc1	-11	3	4	3	2	-1	.	.
COC1CCCN(C(=O)c2ccc3nc(Cc4cccc(Cl)c4)oc3c2)C1 (stereo unspecified)	-7	1	-5	2	3	2	.	.
Cc1c(-c2ccccc2)[n+](=O)c(-c2ccc(Cl)cc2)c(C)n1[O-]	-4	19*	-3	-3	-2	-3	5	3
CCOC(=O)/C(=C/C=C1\Sc2cc(C)c(C)cc2N1CC)C(C)=O	i	5	-5	.	-7	-124	.	.
O=C1Nc2ccccc2Cc2ccccc21	2	20*	-2	.	-4	.	2	3
C=CCN1C(=O)/C(=C\C=C2\N(C)c3ccccc3C2(C)C)SC1=S	-108	2	1	2	1	-10	.	.
Cc1nc(-c2nnc(-c3ccccc3)o2)c(C(F)(F)F)o1	-9	-9	12	3	1	-3	.	.
COc1ccccc1NC(=O)C(C)Sc1nccn1C (stereo unspecified)	10	4	6	0	1	2	.	.
COc1ccc(CNC(=O)C2CCCN(S(=O)(=O)N3CC(C)CC(C)C3)C2)c(OC)c1 (stereo unspecified)	2	11	4	3	1	0	.	.
OC[C@@H]1CN(Cc2ccccc2)C[C@H](n2cnc3c(NCc4ccco4)ncnc32)O1	-11	.	.	.	1	.	.	.
COc1ccc(OC)c(S(=O)(=O)NCC(=O)O)c1	-9	0	-3	-1	-1	3	.	.
CC1=C(C(=O)NCc2ccc(Cl)cc2)C2(CCC(C)CC2)OC1=O (stereo unspecified)	7	-8	-2	1	-2	6	.	.
Cc1ccc(S(=O)(=O)N2CC(O)C[C@H]2C(=O)OCC(=O)c2ccccc2)cc1 (stereo partly specified)	-2	4	-9	0	-1	3	.	.
Nc1nnnn1/N=C/c1ccccn1	-9	21*	-3	8	-1	2	0	5
CCOc1ccc(-n2c(Cc3cc(=O)[nH]c(=O)[nH]3)nnc2SCC)cc1	6	2	9	9	-2	-3	.	.
SMILES	eLon inh	PKA-R1A activ	PKA-R2B act	IDE inh	Rin1 Abl inh	IDE cell activ	R1A FP artifact	PKA-R1A act conf
CCN(C(=O)COC(=O)CNC(=O)c1ccc(C)cc1)c1c(N)n(Cc2ccccc2)c(=O)[nH]c1=O	-3	-3	12	-1	0	3	.	.
Cc1ccc(NC(=O)CSc2nnc3ccccn23)c(Cl)c1	8	-1	3	.	-2	.	.	.
Cc1ccc(C(=O)c2ccccc2C(=O)OCC(=O)N2CCCC2)cc1	-15	20*	3	-2	3	2	2	8
O=C(Nc1ccc(F)cc1F)c1ccco1	-4	24*	6	-4	-1	4	3	6
CN(C)CCCCOc1cccc(Br)c1	-6	23*	-3	-1	0	1	6	4
COc1cccc(/C=N/NC(=O)CCc2ccccc2)c1	-4	23*	-5	-2	1	3	5	2
Nc1cc(N)nc(SCc2cc(=O)oc3cc4c(cc23)CCC4)n1	-5	20*	1	-3	0	-3	-3	-1
CC(NC(=O)C1CCCC1)C1CC2CCC1C2 (stereo unspecified)	6	20*	-3	7	0	-2	2	0
Cc1sc(N)nc1-c1ccccc1	-8	21*	-2	3	0	1	1	0
CCOC(=O)COc1ccc2c(c1)C(=O)CC(C)(C)O2	-6	19*	3	-3	-1	-1	-1	-1
O=C(/C=C/c1ccc(F)cc1)NCCCN1CCN(CCCNC(=O)/C=C/c2ccc(F)cc2)CC1	-4	-5	-2	7	2	-2	.	.
CC(NC(=O)Cc1ccccc1)c1ccccc1 (stereo unspecified)	-12	19*	11	5	-1	-3	3	1
O=C(Nc1ccc(Oc2cccnc2)cc1)C1CCN(Cc2ccccc2)CC1	-5	19*	2	5	1	3	2	1
COC(=O)c1c(NC(=S)Nc2ccccc2Cl)sc(C)c1C	-6	21*	-9	-4	-4	0	0	0
CCCN(CCC)CCNc1c(NC2CCN(C(=O)OCC)CC2)c(=O)c1=O	7	2	-5	-3	-6	-7	.	.
Cc1ccc(-c2ccc(=O)n(CCC(=O)NCc3ccccn3)n2)cc1	-5	19*	8	-1	0	1	0	0
CCOc1cc(CNC(=O)CN2C(=O)c3ccccc3S2(=O)=O)ccc1OC	-4	19*	-6	3	2	2	-1	0
COCCn1c(N)c(N(Cc2ccccc2)C(=O)COc2ccc(F)cc2Cl)c(=O)[nH]c1=O	-7	20*	0	3	3	2	4	5
O=C(NCc1ccccc1Cl)c1ccc(S(=O)(=O)Nc2cccc(C(F)(F)F)c2)cc1	10	22*	12	7	0	4	26*	22*
Cc1nc(CCNS(=O)(=O)c2cccs2)cs1	0	20*	-5	-2	-2	0	6	0
